Measured values published in PubChem BioAssay (NCI).
This is part of a sample that, as a whole, favours compounds with a hit. Of some 83,000 tested, about 20% had one in any assay.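 Values shown are percent growth following 48 h exposure of cells in 96-well plates to a single concentration of compound; below 10 was considered active.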 Values without a mark were called inactive. Activity calls are given as the source filed them.

Experiments:
Experiment in all cases: NCI-60 one-dose screen, 48 h (100 = growth as untreated, 0 = no growth, -100 = all killed)
Details in all cases: 10 µM unless noted
[1] = tested on: NCI-H23 lung
[2] = tested on: NCI-H322M lung
[3] = tested on: HOP-62 NSCLC
[4] = tested on: NCI-H460 lung
[5] = tested on: HOP-92 NSCLC
[6] = tested on: NCI-H522 lung
[7] = tested on: A549/ATCC NSCLC
[8] = tested on: 786-0 renal
[9] = tested on: COLO 205 colon
[10] = tested on: DU-145 prostate
[11] = tested on: K-562 leukemia
[12] = tested on: MALME-3M melanoma
[13] = tested on: MDA-MB-231 breast
[14] = tested on: RXF 393 renal
[15] = tested on: SF-268 CNS
[16] = tested on: SF-295 CNS
[17] = tested on: SF-539 CNS
[18] = tested on: UACC-257 melanoma
[19] = tested on: M14 melanoma
[20] = tested on: HCT-15 colon

SMILES	growth [1]	growth [2]	growth [3]	growth [4]	growth [5]	growth [6]	growth [7]	growth [8]	growth [9]	growth [10]	growth [11]	growth [12]	growth [13]	growth [14]	growth [15]	growth [16]	growth [17]	growth [18]	growth [19]	growth [20]
COC(=O)[C@@H]1CCCN1C(=O)[C@H]1CCCN1C(=O)[C@@H](Cc1c[nH]c2ccccc12)NC(=S)Nc1cc(C(F)(F)F)cc(C(F)(F)F)c1	63.8%	38.8%	65.2%	16.2%	80.9%	69.8%	28.4%	52.5%	22%	57.7%	27.6%	71.1%	25.4%	48.5%	38%	-52.2% (active)	62%	69.5%	39.8%	43.5%
Cc1ccc2nc(NC(=O)CSC(=S)N3CCN(c4ccccc4)CC3)sc2c1	83.7%	92.9%	105%	112%	82.6%	-81.8% (active)	94.6%	103%	116%	112%	95.7%	105%	101%	108%	101%	104%	104%	108%	97.8%	97%
CCOC(=O)C1(C(=O)OCC)N=C(c2ccccc2)C=C1c1ccccc1	86.4%	103%	105%	104%	66.5%	64.4%	86.7%	96%	99.9%	106%	65.2%	86.4%	96.3%	74.9%	92.6%	84.9%	94%	92.1%	90.5%	96.5%
COc1cc(C2C3=C(COC3=O)N(CCO)c3cc4c(cc32)CCC4)cc(OC)c1O (stereo not given)	45.1%	53.1%	41.2%	-22.7% (active)	97.5%	-24.5% (active)	18.1%	27%	13.6%	-25.8% (active)	14.7%	54.7%	18%	-35.8% (active)	43.6%	-2.29% (active)	-22.6% (active)	36.2%	1.16% (active)	17.9%
Cn1cc([C@@H]2Nc3ccc4[nH]ncc4c3[C@H]3[C@H]4CCC(C4)[C@H]32)c(C(F)(F)F)n1	90.6%	89.5%	53%	27.9%	64.1%	2.48% (active)	41.1%	59.1%	52.7%	72.9%	15.7%	40.2%	61.6%	53.4%	53%	37.7%	41.1%	50.1%	27.5%	30.8%
O=NN(C(=O)NC1CCC(C(=O)O)CC1)C1CCC(C(=O)O)CC1 (stereo not given)	106%	107%	104%	107%	98.8%	98.7%	106%	107%	115%	112%	95%	104%	103%	106%	107%	107%	103%	96.7%	104%	96.3%
COc1cc(/C=C2\CN(C)C/C(=C\c3cc(CN4CCOCC4)c(O)c(OC)c3)C2=O)cc(CN2CCOCC2)c1O	37.3%	67.5%	68.9%	15.2%	93.2%	41%	56.8%	76.6%	45.2%	28.5%	29.1%	65.6%	69.5%	78%	56.9%	77.1%	34.8%	71.2%	66.4%	64.8%
COc1ccc(/C=C2\NC(=O)NC2=O)cc1O	98.1%	109%	108%	98.4%	89.2%	98%	99.1%	97.8%	117%	116%	106%	105%	114%	111%	106%	94.2%	106%	99.4%	89.8%	99%
